Measurements from patent publication US20040171041, “Preparation and use of single-stranded transcription substrates for synthesis of transcription products corresponding to target sequences” (published 2004).

Target: T1, mini-vRNAP (N4 virion RNA polymerase transcriptionally active domain, His-tagged) (Bacteriophage N4, UniProt Q859P9 SEQ:38-1143)
T1 sequence: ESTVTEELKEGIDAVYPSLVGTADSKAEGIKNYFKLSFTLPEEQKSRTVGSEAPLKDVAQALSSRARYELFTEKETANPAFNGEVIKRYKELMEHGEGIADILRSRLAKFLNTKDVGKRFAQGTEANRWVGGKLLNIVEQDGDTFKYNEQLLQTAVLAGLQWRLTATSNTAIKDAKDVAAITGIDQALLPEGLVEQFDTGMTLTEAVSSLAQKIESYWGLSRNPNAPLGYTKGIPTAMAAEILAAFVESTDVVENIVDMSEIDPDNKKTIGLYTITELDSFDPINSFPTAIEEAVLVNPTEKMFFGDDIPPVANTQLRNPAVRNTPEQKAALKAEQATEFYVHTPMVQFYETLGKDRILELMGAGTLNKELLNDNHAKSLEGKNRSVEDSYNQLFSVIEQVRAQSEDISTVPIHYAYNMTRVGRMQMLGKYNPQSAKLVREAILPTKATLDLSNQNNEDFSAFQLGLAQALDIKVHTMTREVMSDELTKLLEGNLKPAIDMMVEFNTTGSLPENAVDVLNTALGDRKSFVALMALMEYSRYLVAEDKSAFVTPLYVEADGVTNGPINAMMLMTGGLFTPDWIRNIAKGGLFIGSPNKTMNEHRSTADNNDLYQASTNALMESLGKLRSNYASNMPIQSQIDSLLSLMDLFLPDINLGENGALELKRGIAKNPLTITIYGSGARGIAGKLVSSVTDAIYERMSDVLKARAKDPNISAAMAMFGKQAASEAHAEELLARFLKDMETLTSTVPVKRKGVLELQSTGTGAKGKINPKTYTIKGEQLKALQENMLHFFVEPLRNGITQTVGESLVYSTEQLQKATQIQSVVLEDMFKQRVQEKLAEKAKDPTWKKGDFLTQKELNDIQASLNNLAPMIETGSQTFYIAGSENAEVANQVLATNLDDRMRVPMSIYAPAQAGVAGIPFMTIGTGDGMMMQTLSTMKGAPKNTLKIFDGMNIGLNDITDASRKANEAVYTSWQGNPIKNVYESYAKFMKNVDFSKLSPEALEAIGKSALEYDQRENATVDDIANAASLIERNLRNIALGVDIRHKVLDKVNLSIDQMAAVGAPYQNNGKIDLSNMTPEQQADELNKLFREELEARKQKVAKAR
Test: filter; further one order of magnitude reduction versus -2 pairing
Details: tags: N-terminal His6 (pBAD B leader); hairpin, extended stem; ssDNA; [NONE]
Excerpt: To study the sequence determinants of promoter binding, 20 base-long promoter oligonucleotides, containing the wild-type vRNAP promoter P2 sequence and substituted at every position with a single 5-Iodo-dU, were used. Whenever substitutions were made in the stem, the corresponding pairing base was changed to A. These oligonucleotides were ³²P end-labeled and used to determine the enzyme's affinity for promoter DNAs by a filter binding assay and the ability to crosslink to mini-vRNAP upon UV irradiation at 320 nm.
The effect of changes in the stem length of the hairpin on the ability of mini-vRNAP to bind P2 promoter DNA was analyzed. […] The stem can be shortened by two base pairs without change in the binding affinity. […] No binding is observed if one more nucleotide is removed and the loop cannot form.

Row | Sequence | binding signal [fold lower affinity]
1 | TCCAAAAGAAGCGGAGCTTCTTTTG | ~1000
